# Test results: PubChem BioAssay
# The list shows a part of the results.
# Biological target: Regulator of G-protein signaling 19 (Homo sapiens) (UniProt P49795)
# Experiment: small molecules altering RGS protein interactions with GNAO1 – biochemical, multiplexed beads, flow cytometry, RGS4/7/8/16/19, primary screen (AID 1504);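 note: fluorescently labeled Galpha-o bound to GDP with aluminium fluoride binding biotinylated RGS beads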
# Details: multiplexed bead flow cytometry, measured here: RGS19 interaction, at 10 µM
structure (smiles),measurement,value
CC(C)N(CC#CCC1(O)c2ccccc2-c2ccccc21)C(C)C,RGS19–Galpha-o binding response,78.4%
